The chains are these.
T1: UNK ZnF1-6 (called full-length) (human, UniProt Q9C0B0 30-357)
T1 sequence: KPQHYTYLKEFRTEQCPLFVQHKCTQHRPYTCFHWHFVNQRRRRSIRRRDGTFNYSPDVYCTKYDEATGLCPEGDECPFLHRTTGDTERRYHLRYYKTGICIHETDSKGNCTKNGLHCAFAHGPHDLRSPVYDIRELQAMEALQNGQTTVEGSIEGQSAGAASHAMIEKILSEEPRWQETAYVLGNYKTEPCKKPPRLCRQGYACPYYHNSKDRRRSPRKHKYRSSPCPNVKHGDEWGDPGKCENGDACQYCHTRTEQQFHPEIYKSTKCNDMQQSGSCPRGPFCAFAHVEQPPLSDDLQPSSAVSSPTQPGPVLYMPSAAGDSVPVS

B1: chr10:91630394:91630495:-|CDS|ENSG00000119938|unk|total|mutant (ssRNA)
RNA: GGGAGUUCUACAGUCCGACGAUCCUUGGACCUUAAUGAUAUCUCCUCUGCCUUAAAACACCACGAGGAGAAAAACUUGAUUUCCGAUUUCCCUCAGCCUUCAACCGAUUACUUAAGUUUCCGGAGCCACUUUCAGAAGAACUUCAACAGAGGAUUGAGCAUCA
B2: chr11:20048915:20049016:+|CDS|ENSG00000166833|unk|total|mutant (ssRNA)
RNA: GGGAGUUCUACAGUCCGACGAUCGAGCAGUGGGAGCAGCAGUCCUCUCUACAGCAAGAAUGUGGACCUCAACCAGUCUCCGCCCGCCUCCAGCCCCAGCUCAGCCCACUCGGCCCCUUCCAACAGCCUCACCUGGGGCACCAACAACAGAGGAUUGAGCAUCA
B3: chr1:178479239:178479534:-|three_prime_utr|ENSG00000188585|control|control|control (ssRNA)
RNA: GGGAGUUCUACAGUCCGACGAUCCAGUUUCUGUUUCAUGCAAUCUUCUCUGGAUUUUGAGUAAAUUUUAAUUUUUUAAUCCCUAGUAGAACAAGAUUAGGAAGAACUCGACAUGUGCCAAAAAGCACAGACCUACAACUAACACAACAGAGGAUUGAGCAUCA
B4: chr1:214641902:214642005:+|CDS|ENSG00000117724|unk|total|mutant (ssRNA)
RNA: GGGAGUUCUACAGUCCGACGAUCAGAAAUCAAUGUAAUUUUAAACCUCAGAUGGAUCUUGAAGUUAAAGAAAUUUCUCCCGACCGUUAUAAUGCGCAGUUGGUGCAAUCCGAAGCUAUGCUAAGAAAUAAGGAAUUAAAACUUCAACAGAGGAUUGAGCAUCA
B5: chr20:31664451:31666086:-|three_prime_utr|ENSG00000171552|control|control|control (ssRNA)
RNA: GGGAGUUCUACAGUCCGACGAUCAUGCAGCCCAUGCCCACCUGCCCAUCACAGGGUUGGGCCCAGAUCUGGUCCCUUGCAGCUAGUUUUCUAGAAUUUAUCACACUUCUGUGAGACCCCCACACCUCAGUUCCCUUGGCCUCACAACAGAGGAUUGAGCAUCA
B6: chr10:100209595:100209696:-|CDS|ENSG00000213341|unk|FALSE|unique (ssRNA)
RNA: GGGAGUUCUACAGUCCGACGAUCACUUCUUUCAGAGACAGGAAUUUCUCUGGAUCCUCGGAAACCAGCCUCUCAAUGUGUUCUAGAUGGAGUUGUAAGAAAAUUAAUUAUAAUAUCCCUAGAGUAUGUGAAAUCUAGAGGGAUCAACAGAGGAUUGAGCAUCA
B7: chr8:116643852:116643953:-|3pUTR|ENSG00000147677|unk|total|mutant (ssRNA)
RNA: GGGAGUUCUACAGUCCGACGAUCUGUUGUGAAUGAGGAAUCCGGAAUCCGGAGAAUGGCCGUACAUUGGGAAAAACAUAUUUCCGUAAUUUUUAUAUUUUAAAGAUAAUCACAGAUUUUGCUGUUUGUGCAUCACCAAAAUCACAACAGAGGAUUGAGCAUCA
B8: chr12:81257974:81259660:-|three_prime_utr|ENSG00000139220|control|control|control (ssRNA)
RNA: GGGAGUUCUACAGUCCGACGAUCAUGACUUAUUAAAAGCUGAAAAAUGUGAUUUUUGGGGGGAGUCAGAUAUUACAUUUGAUUAGUUUACUACAAAUUGUAAUAAAAUGCUUAAGUCAUUUGAAUAAUAAACAUCAUCUACAUCAACAGAGGAUUGAGCAUCA
B9: chr8:80637648:80637749:-|3pUTR|ENSG00000164684|unk|FALSE|unique (ssRNA)
RNA: GGGAGUUCUACAGUCCGACGAUCUGCGCUUAGCUGCAAAGUGCCUGUCAGCAGCUCCAGGCACCAACAAGGUGCCCUUUUAUUAGACAAUUCCUGCCCGAACAUAACCAUAUUGCAGAUGAAAAUUUUCAAUAGAGAAUGACACAACAGAGGAUUGAGCAUCA
B10: chr16:11872726:11872856:-|3pUTR|ENSG00000103342|msi1_unk|FALSE|overlapping (ssRNA)
RNA: GGGAGUUCUACAGUCCGACGAUCACAUAAUUGCCUACAAUAAUGAAAACCUACAGGAAUUUUUUUAUUUUUCAUUUUCCCCUUAGGCAUAUUUAGUAUUUUUCCCCCAGGCAGAUCAUUCUGAGUGUGCGAGUGUGUGUGCACCAACAGAGGAUUGAGCAUCA
B11: chr5:132541444:132541810:-|three_prime_utr|ENSG00000113525|control|control|control (ssRNA)
RNA: GGGAGUUCUACAGUCCGACGAUCAAAUUGAUAUACUUUUUUCUUAUUUAACUUAACAUUCUGUAAAAUGUCUGUUAACUUAAUAGUAUUUAUGAAAUGGUUAAGAAUUUGGUAAAUUAGUAUUUAUUUAAUGUUAUGUUGUGUCAACAGAGGAUUGAGCAUCA
B12: chr8:116643852:116643953:-|3pUTR|ENSG00000147677|unk|FALSE|unique (ssRNA)
RNA: B7 RNA with C41U, C42A, C48U, C49A, C59U, C60A, C83U, C84A
B13: chr6:98868534:98874277:-|three_prime_utr|ENSG00000112234|control|control|control (ssRNA)
RNA: GGGAGUUCUACAGUCCGACGAUCAUUAAAAUUAAUGUGCUUUGUUGGGGUUUAAUUUUGGGAUUGGUUUUGGGUUUUGUUUUUAGUUGUUUUAAUGGUAAGAAUUAAGACAUUUGUAGAUUUUAAAGAAAAAUAUGAAAUUGUCAACAGAGGAUUGAGCAUCA
B14: chr9:83661418:83661519:-|3pUTR|ENSG00000135018|msi1|FALSE|unique (ssRNA)
RNA: GGGAGUUCUACAGUCCGACGAUCUAUAGUUGGGUGACCAGAUUUUGUCCUGCAUCUGUCCAGUUUAUUUGCUUUUUAAACAUUAGCCUAUGGUAGUAAUUUAUGUAGAAUAAAAGCAUUAAAAAGAAGCAAAUCAUUUGCACUCAACAGAGGAUUGAGCAUCA
B15: chr1:56708525:56708626:+|3pUTR|ENSG00000162409|unk|FALSE|unique (ssRNA)
RNA: GGGAGUUCUACAGUCCGACGAUCACCUUUCUCAAAUUCUUUUUGCCUCUAUUUAUUUUUGCAUUUCACCAACAGUGAUAAAAUAGUUAAAUGAAACAAAGCAAAGUAUCAACAGUCCCUUAAAUGAGAAUCCUUAUCUUUGAUCAACAGAGGAUUGAGCAUCA

Where a chain is given by its changes, count along the chain named. Whole data set: some 5,800 sequences, median “enrichment r” near 0.68, cut for the highest 2% near 11. For the sample, the highest values were picked, then their nearest neighbours and some sequences at random.

This test concerns the target T1, UNK ZnF1-6 (called full-length). Kind of test: nsRBNS (natural sequence RNA bind-n-seq); RBNS binding buffer (assumed for nsRBNS): 25 mM Tris pH 7.5, 150 mM KCl, 3 mM MgCl2, 0.01% Triton X-100, 500 ug/ml BSA, 20 U/ml SUPERase-In, 4 C; UNK is unkempt and MSI1 is Musashi-1; names of the RNAs are library labels; protein concentration not given here; high values mean tight binding.
B1 showed a binding signal of 0.273 enrichment R.

B2 gave a binding signal of 0.913 enrichment R.

Molecule B3 registered a binding signal of 0.449 enrichment R.

As to B4, the binding signal worked out at 0.401 enrichment R.

The molecule B5 returned a binding signal of 1.85 enrichment R.

Molecule B6 returned a binding signal of 0.651 enrichment R.

As to B7, the binding signal amounted to 0.568 enrichment R.

B8 returned a binding signal of 0.956 enrichment R.

In turn, B9 displayed a binding signal of 0.967 enrichment R.

B10: the binding signal was 11.3 enrichment R.

For B11, the binding signal was 7.43 enrichment R.

As for B12, the binding signal came to 22.5 enrichment R.

On to B13, for which the binding signal came out at 12.9 enrichment R.

B14 registered a binding signal of 7.97 enrichment R.

Regarding B15, the binding signal was found to be 0.947 enrichment R.
